# From PMC7862700, “An all-to-all approach to the identification of sequence-specific readers for epigenetic DNA modifications on cytosine”
# How the values were obtained:
# Test in all cases: DAPPL (digital affinity profiling via proximity ligation, sequencing); 10 mM Tris-HCl pH 7.5, 50 mM NaCl, 1 mM DTT, 4% glycerol, room temperature, 30 min; GST-TFs on glutathione beads, 16-mer random dsDNA library, 0.1% formaldehyde crosslink after washing; high values mean tight binding
# FEV = target: T1, FEV (Homo sapiens, UniProt Q99581 1-238); conditions: protein: recombinant; tags: N-terminal GST; dsDNA, one strand shown
# T1 sequence: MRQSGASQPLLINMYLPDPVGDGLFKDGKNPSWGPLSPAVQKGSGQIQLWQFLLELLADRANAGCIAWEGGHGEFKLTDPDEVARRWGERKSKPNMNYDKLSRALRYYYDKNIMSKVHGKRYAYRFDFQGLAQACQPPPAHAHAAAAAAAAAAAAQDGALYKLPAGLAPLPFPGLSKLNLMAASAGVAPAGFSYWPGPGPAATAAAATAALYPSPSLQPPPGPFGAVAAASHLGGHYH
# Summary of the method: (§1)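 Human transcription factors were made in yeast as GST fusions, captured on glutathione beads and barcoded with DNA. With a tag-only sample included, the pool was incubated with 200 nmole of a random double-stranded 16-mer DNA library in Tris/NaCl/DTT/glycerol buffer at room temperature for 30 min, then crosslinked with 0.1% formaldehyde after washing, ligated by proximity, amplified and sequenced. For binding signal, each hexamer's read frequency for a factor is divided by its frequency for the tag-only sample.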
# ETV5 = ETV5 (Homo sapiens, UniProt P41161 1-510); conditions: protein: recombinant; tags: N-terminal GST; dsDNA, one strand shown
# Summary of the method: as §1
# HSF1 = HSF1 (Homo sapiens, UniProt Q00613 1-529); conditions: protein: recombinant; tags: N-terminal GST; chain copies: 3; dsDNA, one strand shown
# Summary of the method: as §1
# SPIC = target: T2, SPIC (Homo sapiens, UniProt Q8N5J4 1-248); conditions: protein: recombinant; tags: N-terminal GST; dsDNA, one strand shown
# T2 sequence: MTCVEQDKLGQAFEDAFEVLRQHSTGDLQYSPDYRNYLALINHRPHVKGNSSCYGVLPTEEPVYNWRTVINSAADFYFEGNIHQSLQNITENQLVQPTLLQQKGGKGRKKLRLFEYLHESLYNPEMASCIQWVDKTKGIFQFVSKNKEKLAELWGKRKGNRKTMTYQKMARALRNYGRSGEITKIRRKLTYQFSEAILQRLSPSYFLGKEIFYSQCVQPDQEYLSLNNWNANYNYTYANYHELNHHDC
# Summary of the method: as §1
# ELF4 = ELF4 (Homo sapiens, UniProt Q99607 1-663); conditions: protein: recombinant; tags: N-terminal GST; dsDNA, one strand shown
# Summary of the method: as §1
# ELK4 = target: T3, ELK4 (Homo sapiens, UniProt P28324-2 1-405); conditions: protein: recombinant; tags: N-terminal GST; dsDNA, one strand shown
# T3 sequence: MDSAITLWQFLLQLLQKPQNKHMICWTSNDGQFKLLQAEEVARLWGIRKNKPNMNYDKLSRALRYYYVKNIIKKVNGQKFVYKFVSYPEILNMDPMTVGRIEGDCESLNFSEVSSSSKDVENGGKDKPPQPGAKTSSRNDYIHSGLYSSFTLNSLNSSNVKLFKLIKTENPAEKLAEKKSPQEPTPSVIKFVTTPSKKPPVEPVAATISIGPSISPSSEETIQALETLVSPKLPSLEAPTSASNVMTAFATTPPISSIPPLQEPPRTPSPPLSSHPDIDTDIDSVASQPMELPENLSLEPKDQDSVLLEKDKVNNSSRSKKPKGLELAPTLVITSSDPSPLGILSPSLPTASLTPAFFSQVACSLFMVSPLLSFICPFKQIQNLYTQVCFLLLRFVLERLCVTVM
# Summary of the method: as §1
# ETV2 = target: T4, ETV2 (Homo sapiens, UniProt O00321 1-342); conditions: protein: recombinant; tags: N-terminal GST; dsDNA, one strand shown
# T4 sequence: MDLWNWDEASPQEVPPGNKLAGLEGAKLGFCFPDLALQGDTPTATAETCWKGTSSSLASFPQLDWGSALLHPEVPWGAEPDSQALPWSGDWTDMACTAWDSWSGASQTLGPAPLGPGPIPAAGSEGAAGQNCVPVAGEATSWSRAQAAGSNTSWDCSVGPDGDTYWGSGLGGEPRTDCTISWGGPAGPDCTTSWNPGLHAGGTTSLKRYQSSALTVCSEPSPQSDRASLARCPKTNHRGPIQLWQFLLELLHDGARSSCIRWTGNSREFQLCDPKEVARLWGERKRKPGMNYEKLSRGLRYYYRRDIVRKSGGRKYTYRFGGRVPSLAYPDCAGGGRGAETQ
# Summary of the method: as §1
# ELF3 = target: T5, ELF3 (Homo sapiens, UniProt P78545 1-371); conditions: protein: recombinant; tags: N-terminal GST; dsDNA, one strand shown
# T5 sequence: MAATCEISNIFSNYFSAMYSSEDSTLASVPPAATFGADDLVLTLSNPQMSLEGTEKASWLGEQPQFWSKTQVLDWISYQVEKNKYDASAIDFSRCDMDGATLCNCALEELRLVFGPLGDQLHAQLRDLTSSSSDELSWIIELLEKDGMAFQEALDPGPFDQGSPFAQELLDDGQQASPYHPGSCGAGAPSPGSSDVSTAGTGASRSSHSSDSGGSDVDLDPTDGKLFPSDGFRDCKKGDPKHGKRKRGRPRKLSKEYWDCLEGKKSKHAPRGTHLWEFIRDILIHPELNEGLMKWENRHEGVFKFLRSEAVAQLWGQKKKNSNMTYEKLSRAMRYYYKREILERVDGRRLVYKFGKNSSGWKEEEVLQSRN
# Summary of the method: as §1
# CRX = CRX (Homo sapiens, UniProt O43186 1-299); conditions: protein: recombinant; tags: N-terminal GST; dsDNA, one strand shown
# Summary of the method: as §1
# ETV1 = ETV1 (Homo sapiens, UniProt P50549 1-477); conditions: protein: recombinant; tags: N-terminal GST; dsDNA, one strand shown
# Summary of the method: as §1
# Chain of ETV5 (P41161 whole entry): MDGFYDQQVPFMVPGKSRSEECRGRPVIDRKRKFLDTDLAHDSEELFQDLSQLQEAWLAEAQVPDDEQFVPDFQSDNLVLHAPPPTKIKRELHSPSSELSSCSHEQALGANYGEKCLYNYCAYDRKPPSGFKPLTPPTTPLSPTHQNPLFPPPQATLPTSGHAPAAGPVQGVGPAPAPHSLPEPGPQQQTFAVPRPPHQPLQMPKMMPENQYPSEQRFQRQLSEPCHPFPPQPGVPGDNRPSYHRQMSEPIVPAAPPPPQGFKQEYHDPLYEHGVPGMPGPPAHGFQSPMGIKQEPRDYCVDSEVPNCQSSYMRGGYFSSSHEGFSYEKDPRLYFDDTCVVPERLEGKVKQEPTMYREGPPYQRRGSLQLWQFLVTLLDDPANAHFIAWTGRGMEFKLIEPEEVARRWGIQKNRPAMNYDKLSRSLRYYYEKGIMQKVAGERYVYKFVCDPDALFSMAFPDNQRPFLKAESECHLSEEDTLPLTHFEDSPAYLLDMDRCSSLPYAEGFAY
# Chain of CRX (O43186 whole entry): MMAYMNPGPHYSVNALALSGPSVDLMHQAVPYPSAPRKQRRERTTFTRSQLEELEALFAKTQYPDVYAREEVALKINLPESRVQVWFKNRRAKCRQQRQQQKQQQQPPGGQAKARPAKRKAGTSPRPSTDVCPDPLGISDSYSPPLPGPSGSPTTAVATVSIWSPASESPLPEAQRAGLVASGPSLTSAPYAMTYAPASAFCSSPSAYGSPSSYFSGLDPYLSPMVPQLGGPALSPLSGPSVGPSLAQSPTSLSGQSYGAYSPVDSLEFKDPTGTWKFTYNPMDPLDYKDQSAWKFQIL
# Chain of HSF1 (Q00613 whole entry): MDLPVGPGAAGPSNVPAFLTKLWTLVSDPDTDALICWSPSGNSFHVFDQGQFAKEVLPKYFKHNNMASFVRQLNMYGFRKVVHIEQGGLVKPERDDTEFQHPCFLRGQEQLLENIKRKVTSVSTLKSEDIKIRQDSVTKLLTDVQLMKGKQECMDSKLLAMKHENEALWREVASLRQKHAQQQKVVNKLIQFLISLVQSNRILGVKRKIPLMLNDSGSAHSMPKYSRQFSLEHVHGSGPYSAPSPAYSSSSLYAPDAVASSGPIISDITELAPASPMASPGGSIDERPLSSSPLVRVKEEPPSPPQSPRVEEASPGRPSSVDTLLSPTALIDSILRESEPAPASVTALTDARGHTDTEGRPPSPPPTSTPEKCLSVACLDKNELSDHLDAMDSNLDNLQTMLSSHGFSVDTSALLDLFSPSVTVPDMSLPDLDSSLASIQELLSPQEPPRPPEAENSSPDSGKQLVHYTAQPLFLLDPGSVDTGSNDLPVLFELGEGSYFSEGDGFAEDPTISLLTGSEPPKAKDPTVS
# Chain of ETV1 (P50549 whole entry): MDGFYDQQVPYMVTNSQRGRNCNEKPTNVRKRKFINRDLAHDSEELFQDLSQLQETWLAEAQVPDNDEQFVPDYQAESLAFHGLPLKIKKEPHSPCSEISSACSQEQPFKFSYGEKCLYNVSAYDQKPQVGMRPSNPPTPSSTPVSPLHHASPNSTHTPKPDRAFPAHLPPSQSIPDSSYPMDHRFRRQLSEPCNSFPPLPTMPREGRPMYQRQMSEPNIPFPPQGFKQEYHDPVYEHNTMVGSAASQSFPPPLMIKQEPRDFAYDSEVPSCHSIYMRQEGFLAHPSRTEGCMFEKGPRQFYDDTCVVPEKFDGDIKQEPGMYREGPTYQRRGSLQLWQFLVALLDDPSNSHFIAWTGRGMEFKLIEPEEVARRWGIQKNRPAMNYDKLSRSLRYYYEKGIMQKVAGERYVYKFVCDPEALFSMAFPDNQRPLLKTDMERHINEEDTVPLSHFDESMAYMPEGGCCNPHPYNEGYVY
# Chain of ELF4 (Q99607 whole entry): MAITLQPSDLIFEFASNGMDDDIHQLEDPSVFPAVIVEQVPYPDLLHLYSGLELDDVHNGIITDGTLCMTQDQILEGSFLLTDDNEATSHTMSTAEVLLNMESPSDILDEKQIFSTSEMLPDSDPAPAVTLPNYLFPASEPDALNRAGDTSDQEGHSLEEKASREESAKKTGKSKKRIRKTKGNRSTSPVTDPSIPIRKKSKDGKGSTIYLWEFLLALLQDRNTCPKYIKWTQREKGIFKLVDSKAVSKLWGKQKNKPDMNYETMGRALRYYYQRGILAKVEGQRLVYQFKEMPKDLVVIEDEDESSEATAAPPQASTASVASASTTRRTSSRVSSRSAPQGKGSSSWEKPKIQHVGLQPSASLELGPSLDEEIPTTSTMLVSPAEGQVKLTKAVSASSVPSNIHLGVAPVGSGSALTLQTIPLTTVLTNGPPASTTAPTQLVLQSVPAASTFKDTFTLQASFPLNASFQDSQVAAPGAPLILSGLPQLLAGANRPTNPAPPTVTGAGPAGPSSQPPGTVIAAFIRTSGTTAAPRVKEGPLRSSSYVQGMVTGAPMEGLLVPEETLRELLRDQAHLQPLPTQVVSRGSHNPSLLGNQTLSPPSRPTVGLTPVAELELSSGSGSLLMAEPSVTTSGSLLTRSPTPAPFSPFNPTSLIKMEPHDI
sequence,measurement,setting,value
CTATAC,binding signal,FEV,"1.3 fold enrichment (6-mer frequency, TF over GST control)"
same,binding signal,ETV5,"1.22 fold enrichment (6-mer frequency, TF over GST control)"
same,binding signal,HSF1,"1.14 fold enrichment (6-mer frequency, TF over GST control)"
same,binding signal,SPIC,"1.21 fold enrichment (6-mer frequency, TF over GST control)"
same,binding signal,ELF4,"1.29 fold enrichment (6-mer frequency, TF over GST control)"
same,binding signal,ELK4,"1.07 fold enrichment (6-mer frequency, TF over GST control)"
same,binding signal,ETV2,"1.4 fold enrichment (6-mer frequency, TF over GST control)"
same,binding signal,ELF3,"1.24 fold enrichment (6-mer frequency, TF over GST control)"
same,binding signal,CRX,"1.19 fold enrichment (6-mer frequency, TF over GST control)"
same,binding signal,ETV1,"1.29 fold enrichment (6-mer frequency, TF over GST control)"
